Outcome and AC50 data for 37 molecules are collected here from PubChem BioAssay.

Records with an inconclusive call do not appear. Active and inactive are the calls of the source. The limit is not given here; nearly all actives have AC50 up to about 26 µM.

The nature of the first assay: viability loss in pontine glioma line – cell-based, SU-DIPG-XVII, MIPE5.0, CellTiter-Glo, qHTS, dose response (AID 1347060).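 As to AC50: cells exposed to compound for 48 hours before viability readout.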 The conditions noted are these: CellTiter-Glo ATP luminescence. A general note: Cellular ATP, detected with luciferase, serves as a proxy for viable cell number.
As to `CCC(CC)CC1(C(=O)Nc2ccccc2SC(=O)C(C)C)CCCCC1`, the result was inactive.
In the case of `CCO[C@@H]1OC(=O)C[C@@H]1NC(=O)[C@@H]1CCCN2C(=O)CC[C@H](NC(=O)c3nccc4ccccc34)C(=O)N12`, the result was inactive.
For the molecule `FC(F)(F)c1ccc(CNc2ccc(Cc3c[nH]c4ncccc34)cn2)cc1`, the concentration at half-maximal activity (AC50) (as a rule, the concentration giving half of the maximal activity seen) is 16.6 µM (active).
With `CN[C@@H](C)C(=O)N[C@H](C(=O)N1CCC[C@H]1c1nc(C(=O)c2ccc(F)cc2)cs1)C1CCCCC1`, the molecule was classed as inactive.
For `CN1CCN(C(=O)[C@H]2[C@@H](C(=O)O)[C@H]3CC[C@@H]2O3)CC1`, the molecule was classed as inactive.
As to `N[C@@H](CCC(=O)O)C(=O)N[C@@H](Cc1c[nH]c2ccccc12)C(=O)O`, the molecule was called inactive.
In the case of `COCCNCc1ccc(-c2cc3nccc(Oc4ccc(NC(=S)NC(=O)Cc5ccc(F)cc5)cc4F)c3s2)nc1`, the AC50 was 7.42 µM (active).
For `CCCS(=O)(=O)c1nc(NC2CC2)cc(-c2ccc3c(ccn3C3CC(C)(C)NC(C)(C)C3)c2)n1`, the half-maximal activity concentration (AC50) was 3.93 µM (active).
Turning to `CC[C@@H](Oc1cccc(CN(CCCOc2ccc(OC)cc2)c2nc3ccccc3o2)c1)C(=O)O`, the outcome was inactive.
`C=CC(=O)N1CCC[C@H](n2c(=O)n(-c3ccc(Oc4ccccc4)cc3)c3c(N)ncnc32)C1`: the half-maximal activity concentration (AC50) is 0.59 µM (active).
Turning to `O=C(Nc1cccc(Cl)c1)Nc1ncc(CCNc2ncnc3ccsc23)s1`, the AC50 is 0.0166 µM (active).
Consider `Cc1ccc(-c2nn(C(C)(C)CNC(=O)c3ccncc3)c3ncnc(N)c23)cc1`, for which the concentration at half-maximal activity (AC50) was 10.5 µM (active).
For the molecule `N=C(N)c1ccc2nc(-c3cc(CC(=O)N[C@@H](CC(=O)O)C(=O)O)cc(-c4cc(S(N)(=O)=O)ccc4O)c3O)[nH]c2c1`, the outcome was inactive.

A short description of a further assay: viability loss in pontine glioma line – cell-based, SU-DIPG-XXV, MIPE5.0, CellTiter-Glo, qHTS, dose response (AID 1347065).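 Also: cells exposed to compound for 48 hours before ATP readout.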 The conditions noted are these: CellTiter-Glo ATP luminescence.
For `CN1CCN(C2CCC(n3cc(-c4ccc(Oc5ccccc5)cc4)c4c(N)ncnc43)CC2)CC1` (configuration not stated), the half-maximal activity concentration (AC50) is 1.86 µM (active).
Regarding `C=CC(=O)Nc1cccc(Nc2nc(Nc3ccc(Oc4ccnc(C(=O)NC)c4)cc3)ncc2F)c1`, the half-maximal activity concentration (AC50) was 7.42 µM (active).
`COc1cc2c(cc1OC)CN(CCc1ccc(-n3nnc(-c4cc(OC)c(OC)cc4NC(=O)c4cc(=O)c5ccccc5o4)n3)cc1)CC2`: the result was inactive.
In the case of `COc1ccc(C(=O)N2CCN(C(=O)/C=C/c3ccc(Br)cc3)CC2)cc1`, the molecule was classed as inactive.
Regarding `C=CC(=O)Nc1cccc(C)c1Nc1ncc2cc(-c3c(Cl)c(OC)cc(OC)c3Cl)ccc2n1`, the AC50 is 9.34 µM (active).
On to `Cc1cnc(NC(=O)c2cc(Oc3cnc(C(=O)N(C)C)nc3)c3cc(C)oc3c2)cn1`, for which the result was inactive.
Same read-out and setting: the value for `CC(C)(CO)n1cc(C(=O)c2cncc(NC(=O)Cc3ccc(Cl)cn3)c2)c2cnc(N)nc21` was “inactive”; that for `CCCNC(=O)c1cn2ncnc(Nc3cc(C(=O)NC4CC4)ccc3C)c2c1C` was “inactive”; that for `CC(C)[C@](O)(c1ccc2cc(OC(F)F)c(OC(F)F)cc2c1)c1cn[nH]n1` was “inactive”.
Regarding `Cn1cc(-c2c[nH]c3ncnc(N4CCOCC4)c23)cn1`, the molecule was called inactive.
For `C[C@@H](OC[C@@]1(c2ccccc2)CC[C@]2(CCC(=O)N2)CN1)c1cc(C(F)(F)F)cc(C(F)(F)F)c1`, the half-maximal activity concentration (AC50) is 18.6 µM (active).
Take `C[C@]1(C(=O)N(CCCC(=O)O)Cc2cccc(Cl)c2)CCN1C(=O)c1csc2ccccc12`: the outcome was inactive.
Consider `COC1CCC(N2C(=O)CNc3ncc(-c4ccc(C(C)(C)O)nc4)nc32)CC1` (configuration not stated), for which the AC50 is 11.8 µM (active).
With `COc1cc(-c2cn(C)c(=O)c3cnccc23)c(OC)cc1CN(C)C`, the call was inactive.
As to `CC(C)C[C@@H]1NC(=O)[C@@H](C(C)C)NC(=O)[C@@H]2CCCN2C(=O)[C@@H](CC(=O)O)NC(=O)[C@@H](Cc2c[nH]c3ccccc23)NC1=O`, the molecule was classed as inactive.
`O=C([O-])C[O-].[Pt+2]`: the molecule was classed as inactive.
Take `Cc1cc(Nc2cc(N)ncn2)c(=O)n2c1C(=O)NC21CCCCC1`: the outcome was inactive.
With `COc1cc2c(NC3CCN(C)CC3)nc(N3CCCN(C)CC3)nc2cc1OCCCN(C)C`, the call was inactive.
Turning to `CCc1ccc2nc(Nc3cc(Cc4ccccc4)nc(NC4CCC(O)CC4)n3)sc2c1` (configuration not stated), the AC50 was 18.6 µM (active).
Turning to `C[C@H]1CNC(=O)c2cnn3ccc(nc23)N[C@H](C)c2cc(F)ccc2O1`, the AC50 was 0.934 µM (active).
With `O=C1OC2(CCC(C(=O)Nc3ccn(-c4ccccc4F)n3)CC2)c2cnccc21` (configuration not stated), the result was inactive.
Take `O=C(Nc1ccc2c(c1)CCN(Cc1ncn[nH]1)C2)c1ccccc1-c1ccc(C(F)(F)F)cc1`: the molecule was classed as inactive.
For `Cn1nccc1Nc1nccc(-c2cc3c(s2)C(C)(C)N(CCN2CCOCC2)C3=O)n1`, the AC50 was 10.5 µM (active).
Take `CCCCCCCCCCCCCCCCOCCCOP(=O)(O)COC(CO)Cn1ccc(N)nc1=O` (configuration not stated): the molecule was called inactive.
